Data published in paper PMC4336329 (PLoS ONE, 2015).
Out of some 310,000 compounds screened, about 14,000 (4.5%) showed an effect of 50% or more. Effects have a minus sign here. The entries come from a sample that favours strong results as a whole.

molecular target: human ether-à-go-go-related gene (hERG) potassium channel (human, UniProt Q12809); assay: primary screen, population patch clamp on CHO cells stably expressing hERG; higher = less effect of the substance
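Further: peak tail current of the secondary pulse compared with the same well before compound.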

Sequence of human ether-à-go-go-related gene (hERG) potassium channel (Q12809 whole entry, looked up): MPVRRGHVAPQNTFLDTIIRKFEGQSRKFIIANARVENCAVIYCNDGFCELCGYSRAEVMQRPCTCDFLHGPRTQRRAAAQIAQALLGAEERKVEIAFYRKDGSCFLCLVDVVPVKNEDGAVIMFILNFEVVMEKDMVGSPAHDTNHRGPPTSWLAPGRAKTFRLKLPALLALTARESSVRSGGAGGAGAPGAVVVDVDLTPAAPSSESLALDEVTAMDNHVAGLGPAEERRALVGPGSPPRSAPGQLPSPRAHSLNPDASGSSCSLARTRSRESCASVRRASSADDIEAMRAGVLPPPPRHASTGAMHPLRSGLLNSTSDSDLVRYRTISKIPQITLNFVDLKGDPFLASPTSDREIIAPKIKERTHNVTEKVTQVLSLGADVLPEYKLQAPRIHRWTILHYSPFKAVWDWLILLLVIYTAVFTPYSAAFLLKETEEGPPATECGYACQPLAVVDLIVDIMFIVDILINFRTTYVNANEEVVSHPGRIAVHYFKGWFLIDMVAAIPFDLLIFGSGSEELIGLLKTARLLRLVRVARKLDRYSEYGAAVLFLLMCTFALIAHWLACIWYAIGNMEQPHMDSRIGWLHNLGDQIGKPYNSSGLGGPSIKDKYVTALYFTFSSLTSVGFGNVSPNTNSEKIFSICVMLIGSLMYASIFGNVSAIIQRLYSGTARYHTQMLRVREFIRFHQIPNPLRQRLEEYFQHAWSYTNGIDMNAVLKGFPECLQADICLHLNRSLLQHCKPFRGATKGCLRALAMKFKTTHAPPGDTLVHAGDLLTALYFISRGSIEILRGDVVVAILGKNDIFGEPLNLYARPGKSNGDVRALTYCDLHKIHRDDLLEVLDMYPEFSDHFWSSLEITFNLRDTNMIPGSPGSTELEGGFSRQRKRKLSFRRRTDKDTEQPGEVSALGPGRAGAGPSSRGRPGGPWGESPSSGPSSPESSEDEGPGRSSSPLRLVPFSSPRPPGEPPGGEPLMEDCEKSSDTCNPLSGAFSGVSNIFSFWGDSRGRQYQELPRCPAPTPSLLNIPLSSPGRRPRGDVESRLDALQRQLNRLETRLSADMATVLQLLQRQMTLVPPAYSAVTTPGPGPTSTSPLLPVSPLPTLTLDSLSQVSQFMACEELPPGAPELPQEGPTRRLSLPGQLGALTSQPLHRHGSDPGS

**Q.** How did the “hERG current change (%, negative = inhibition) at 10uM” value turn out when NC(N)=NS(=O)(=O)c1ccc(N/C=C/C(=O)c2ccc(Cl)c(Cl)c2)cc1 was run?
**A.** 17.3%

**Q.** With Cc1ccc(CNc2ccc3c(c2)ncn3C)cc1 as the molecule, how does the “hERG current change (%, negative = inhibition) at 10uM” value read?
**A.** -33.8%

**Q.** For COc1ccc(N(CC(=O)NCc2ccc(Cl)cc2)S(=O)(=O)c2c(C)n[nH]c2C)cc1, which “hERG current change (%, negative = inhibition) at 10uM” value is on record?
**A.** -57.4%

**Q.** For COc1ccc(C(=O)C2CCCN(Cc3cccc(C)n3)C2)c(OC)c1 (stereo not shown), which “hERG current change (%, negative = inhibition) at 10uM” value is on record?
**A.** -76.2%

**Q.** How did the “hERG current change (%, negative = inhibition) at 10uM” value turn out when Cc1nc2ncnn2c(C)c1CCC(=O)N1CCc2ccccc21 was run?
**A.** -80.6%

**Q.** Which “hERG current change (%, negative = inhibition) at 10uM” value does the source give for CCN(CC)CC(=O)NC1CC(C)(C)Cc2c1cnn2-c1ccc(F)cc1 (stereo not shown) here?
**A.** 7.43%

**Q.** With CC(=O)Nc1ccc2nc(-c3cccn3C)[nH]c2c1 as the molecule, how does the “hERG current change (%, negative = inhibition) at 10uM” value read?
**A.** 12.8%

**Q.** With NC(N)=NCCCC(NC(=O)c1ccccc1)C(=O)Nc1ccc2ccccc2c1 (stereo not shown) as the molecule, how does the “hERG current change (%, negative = inhibition) at 10uM” value read?
**A.** 12.5%

**Q.** With CCC(C)NC(=O)CN1C(=O)NC2(CCOc3ccccc32)C1=O (stereo not shown) as the molecule, how does the “hERG current change (%, negative = inhibition) at 10uM” value read?
**A.** -9.56%

**Q.** Which “hERG current change (%, negative = inhibition) at 10uM” value does the source give for Cc1ccc(S(=O)(=O)c2nc(NCCN(C)C)sc2Cl)cc1 here?
**A.** -69.5%

**Q.** For COc1ccc(NC(=O)Nc2ccccc2SC)cc1OC, which “hERG current change (%, negative = inhibition) at 10uM” value is on record?
**A.** 6.08%

**Q.** O=C(CSc1nc2c(c(=O)n1-c1ccc(F)cc1)SCC2)Nc1ccc2c(c1)OCO2 was tested. Which “hERG current change (%, negative = inhibition) at 10uM” value did it give?
**A.** -2.35%

**Q.** For COc1cc2oc(=O)cc(C)c2c(OC)c1OC, which “hERG current change (%, negative = inhibition) at 10uM” value is on record?
**A.** 17.9%

**Q.** Which “hERG current change (%, negative = inhibition) at 10uM” value does the source give for Fc1ccc(C[n+]2c(-c3ccccc3)cc(-c3ccccc3)cc2-c2ccccc2)cc1.[O-][Cl+3]([O-])([O-])[O-] here?
**A.** -71.5%

**Q.** For CCC(C)N(C)Cc1cccc(C2(O)CCN(S(=O)(=O)c3ccc(F)c(C)c3)CC2)c1 (stereo not shown), which “hERG current change (%, negative = inhibition) at 10uM” value is on record?
**A.** -72.4%

**Q.** Which “hERG current change (%, negative = inhibition) at 10uM” value does the source give for CC(C)=CC(=O)N1CCCC(N2CCN(c3ccc(F)cc3)CC2)C1 (stereo not shown) here?
**A.** -0.816%

**Q.** For Cl.NCCSC1CC(=O)N(Cc2ccc(F)cc2)C1=O (stereo not shown), which “hERG current change (%, negative = inhibition) at 10uM” value is on record?
**A.** -20.4%

**Q.** With Cc1cccc(CSCCNC(=O)c2ccc(CN3CCOCC3)cc2)c1 as the molecule, how does the “hERG current change (%, negative = inhibition) at 10uM” value read?
**A.** -28.3%

**Q.** Cn1c(=O)c2c(nc(CN3CCN(c4ccccc4)CC3)n2CCc2ccccc2)n(C)c1=O was tested. Which “hERG current change (%, negative = inhibition) at 10uM” value did it give?
**A.** -33.7%

**Q.** With Cc1cc(Cl)ccc1OCC(=O)NC(=S)Nc1ccc(Cl)cn1 as the molecule, how does the “hERG current change (%, negative = inhibition) at 10uM” value read?
**A.** 10.9%

**Q.** Which “hERG current change (%, negative = inhibition) at 10uM” value does the source give for CN(CCc1ccccn1)C1CCCN(S(=O)(=O)c2ccc(F)c(Cl)c2)C1 (stereo not shown) here?
**A.** -48%

**Q.** With COc1ccc(CCNC(=O)Cn2c(=O)n(CC3CCCO3)c(=O)c3ccccc32)cc1OC (stereo not shown) as the molecule, how does the “hERG current change (%, negative = inhibition) at 10uM” value read?
**A.** -0.738%

**Q.** Which “hERG current change (%, negative = inhibition) at 10uM” value does the source give for CCOC(=O)C1(CCOc2ccccc2)CCN(Cc2ccc(F)c(OC)c2)CC1 here?
**A.** -35.3%

**Q.** Which “hERG current change (%, negative = inhibition) at 10uM” value does the source give for COc1ccc(N2CCN(CC(O)COCc3ccccc3)CC2)cc1.Cl (stereo not shown) here?
**A.** -25.2%

**Q.** With CC(NC(=O)C1CCN(C(=O)[C@@H]2Cc3ccccc3CN2C(=O)OC(C)(C)C)CC1)c1ccccc1 (stereo partly shown) as the molecule, how does the “hERG current change (%, negative = inhibition) at 10uM” value read?
**A.** 14%

**Q.** For COc1ccc(NC(=O)COC(=O)c2n[nH]c3ccccc23)c(OC)c1, which “hERG current change (%, negative = inhibition) at 10uM” value is on record?
**A.** -4.2%

**Q.** For CC1CCCN(C(=O)COC(=O)CNC(=O)c2ccc(Br)cc2)C1 (stereo not shown), which “hERG current change (%, negative = inhibition) at 10uM” value is on record?
**A.** -8.3%

**Q.** Which “hERG current change (%, negative = inhibition) at 10uM” value does the source give for Cc1nnc(SCC(N)=O)n1CC1CCCO1 (stereo not shown) here?
**A.** 3.55%

**Q.** Which “hERG current change (%, negative = inhibition) at 10uM” value does the source give for CC(=O)N1CCN=C1SCc1ccccc1F here?
**A.** 12.6%

**Q.** How did the “hERG current change (%, negative = inhibition) at 10uM” value turn out when CCOC(=O)C1(S(=O)(=O)c2ccc(Cl)cc2)CCN(Cc2ccc(Cl)cc2)CC1 was run?
**A.** 14.7%

**Q.** For Cc1cc(C)cc(NC(=O)[C@@H](NC(=O)c2ccco2)C(C)C)c1, which “hERG current change (%, negative = inhibition) at 10uM” value is on record?
**A.** 5.62%

**Q.** Which “hERG current change (%, negative = inhibition) at 10uM” value does the source give for COc1cccc(-c2ccc(NC(=O)C3CCCN(CCCn4nc(C)cc4C)C3)cc2)c1 (stereo not shown) here?
**A.** -66%

**Q.** How did the “hERG current change (%, negative = inhibition) at 10uM” value turn out when COc1ccc(C(=O)Nc2ccc(SC(F)F)cc2)cc1 was run?
**A.** -2.14%

**Q.** Which “hERG current change (%, negative = inhibition) at 10uM” value does the source give for CCN1CCN(C(=O)/C=C/c2ccc(C(C)C)cc2)CC1 here?
**A.** -35.2%

**Q.** Which “hERG current change (%, negative = inhibition) at 10uM” value does the source give for COc1cc(-c2cc(-c3ccc(O)cc3)nc(N)c2C#N)ccc1O here?
**A.** 18.5%

**Q.** With CC(C)(C)NC(=O)NC(=O)CSc1ccc(S(=O)(=O)N2CCCCC2)cn1 as the molecule, how does the “hERG current change (%, negative = inhibition) at 10uM” value read?
**A.** -13.5%

**Q.** For COC(=O)c1c(C(=O)OC)c2ccccn2c1C(=O)c1ccccc1, which “hERG current change (%, negative = inhibition) at 10uM” value is on record?
**A.** 6.74%

**Q.** For CCC(C)c1ccc(S(=O)(=O)N2CCN(C(C)C(=O)NC3CCCC3)CC2)cc1 (stereo not shown), which “hERG current change (%, negative = inhibition) at 10uM” value is on record?
**A.** -79.1%

**Q.** How did the “hERG current change (%, negative = inhibition) at 10uM” value turn out when O=C(O)C(=O)O.c1ccc(COc2ccc(OCCN3CCCC3)cc2)cc1 was run?
**A.** -60.3%

**Q.** For O=C(CSc1nc2ccccc2c(=O)n1CC1CCCO1)NCCc1ccccc1 (stereo not shown), which “hERG current change (%, negative = inhibition) at 10uM” value is on record?
**A.** 7.48%

**Q.** Cn1cccc1C(=O)NC(=O)COC(=O)c1ccccc1O was tested. Which “hERG current change (%, negative = inhibition) at 10uM” value did it give?
**A.** -6.93%

**Q.** For CCN(C(=O)COC(=O)CSc1ccc(C(N)=O)cc1[N+](=O)[O-])C1CCCCC1, which “hERG current change (%, negative = inhibition) at 10uM” value is on record?
**A.** 5.86%

**Q.** With O=C1NC(=O)C(CCc2ccncc2)(c2ccccc2)C(=O)N1 as the molecule, how does the “hERG current change (%, negative = inhibition) at 10uM” value read?
**A.** 5.76%

**Q.** Which “hERG current change (%, negative = inhibition) at 10uM” value does the source give for Cc1ccc2[nH]c(CN3CCC(CO)(CC4CCCCO4)CC3)c(C)c2c1 (stereo not shown) here?
**A.** -43.7%

**Q.** With COc1nnc(-c2ccc(C)c(S(=O)(=O)NC(C)C)c2)c2ccccc12 as the molecule, how does the “hERG current change (%, negative = inhibition) at 10uM” value read?
**A.** -52.8%

**Q.** Which “hERG current change (%, negative = inhibition) at 10uM” value does the source give for C=CCn1c(SCC(=O)Nc2ccc(NC(=O)c3ccco3)c(OC)c2)nnc1-c1ccncc1 here?
**A.** -6.37%

**Q.** With O=C(Cn1c(=O)n(CC2CCCO2)c(=O)c2ccccc21)N1CCN(c2ccccc2)CC1 (stereo not shown) as the molecule, how does the “hERG current change (%, negative = inhibition) at 10uM” value read?
**A.** -21.8%

**Q.** With CCCCOc1ccc(C(=O)OC2CC(C)N(C)CC2C)cc1 (stereo not shown) as the molecule, how does the “hERG current change (%, negative = inhibition) at 10uM” value read?
**A.** -25.4%

**Q.** With Cl.Fc1ccccc1COc1ccccc1CNCc1ccncc1 as the molecule, how does the “hERG current change (%, negative = inhibition) at 10uM” value read?
**A.** -44%

**Q.** For COc1ccc2c(c1)[C@H]1[C@H](CO2)[C@H](c2ccccc2)[C@]2(C)C(=O)N(CC3CCCO3)CC(=O)N12 (stereo partly shown), which “hERG current change (%, negative = inhibition) at 10uM” value is on record?
**A.** -2.94%

**Q.** O=C(CCSCCc1ccccn1)Nc1c(F)c(F)c(F)c(F)c1F was tested. Which “hERG current change (%, negative = inhibition) at 10uM” value did it give?
**A.** -23.3%

**Q.** CC(=O)Nc1cccc(N(C(=O)C2COc3ccccc3O2)C(C(=O)NC2CCCCC2)c2cn(C)nc2C)c1 (stereo not shown) was tested. Which “hERG current change (%, negative = inhibition) at 10uM” value did it give?
**A.** 24.1%

**Q.** Which “hERG current change (%, negative = inhibition) at 10uM” value does the source give for Cc1ccc(CNCC(O)(c2ccccc2)c2ccc(F)cc2)cc1 (stereo not shown) here?
**A.** -45.6%

**Q.** COC(=O)n1ccc(C(=O)Nc2ccccc2F)n1 was tested. Which “hERG current change (%, negative = inhibition) at 10uM” value did it give?
**A.** -8.09%

**Q.** With Cc1cccc(C(=O)Oc2ccccc2/C=N/NC(=O)c2ccc(NC(=O)C(C)(C)C)cc2)c1 as the molecule, how does the “hERG current change (%, negative = inhibition) at 10uM” value read?
**A.** -4.88%

**Q.** How did the “hERG current change (%, negative = inhibition) at 10uM” value turn out when Cn1c(-c2ccc(F)cc2)cnc1SCC(=O)N1CCCc2ccccc21 was run?
**A.** -24.8%

**Q.** For Cc1ccc2c(c1)N(CCC(=O)NCCCOC(C)C)C(=O)C(C)O2 (stereo not shown), which “hERG current change (%, negative = inhibition) at 10uM” value is on record?
**A.** -0.496%

**Q.** CCN1C(=NCc2ccc(OC)cc2)N[C@@H](CCc2ccccc2)[C@H](C(=O)NCc2ccc(OC)cc2)[C@H]1C was tested. Which “hERG current change (%, negative = inhibition) at 10uM” value did it give?
**A.** -65.4%

**Q.** How did the “hERG current change (%, negative = inhibition) at 10uM” value turn out when CC1(C)Cc2c(cnn2-c2cccc(F)c2)C(NC(=O)c2cc[n+]([O-])cc2)C1 (stereo not shown) was run?
**A.** -37.3%

**Q.** With COc1ccc(CN2CCC(n3nccc3NC(=O)C3CC3)CC2)c(OC)c1OC as the molecule, how does the “hERG current change (%, negative = inhibition) at 10uM” value read?
**A.** -51.4%

**Q.** CC(C)(C)[C@H]1C=C(C(=O)N2CCN(Cc3ccc4c(c3)OCO4)CC2)O[C@@H](OCCCCO)C1 was tested. Which “hERG current change (%, negative = inhibition) at 10uM” value did it give?
**A.** -23.4%

**Q.** For CCn1cc(C(=O)N(C)Cc2ccc(OC(F)F)cc2)c(=O)c2ccc(C)nc21, which “hERG current change (%, negative = inhibition) at 10uM” value is on record?
**A.** -65.1%

**Q.** COC(=O)c1n[nH]n(-c2ccc(F)c(Cl)c2)c1=O was tested. Which “hERG current change (%, negative = inhibition) at 10uM” value did it give?
**A.** 9.84%

**Q.** Which “hERG current change (%, negative = inhibition) at 10uM” value does the source give for CC(=O)c1ccc(OC(=O)C2CC(=O)N(c3cccc(C)c3)C2)cc1 (stereo not shown) here?
**A.** -1.85%
